These results are taken from PubChem BioAssay AID2551 (National Center for Advancing Translational Sciences (NCATS), 2010).

SMILES strings stand for the structures. Hit rate of the full screen: of about 310,000 compounds, about 17,000 (5.5%) were called active. Not shown: some 11% with an inconclusive outcome. The list comes from a sample in which actives are over-represented; it also holds similar structures and randomly drawn compounds. Entries that show only a call come without a potency. A number with no mark means an inactive call. The call rests on the fitted dose curve; in most records, active means well fitted inhibition curve with a large enough effect; inconclusive means small, poorly fitted or top-dose-only effect, or effect the other way; inactive means no such curve, though single readings can be large or run the other way.
Potency means the concentration at half of the fitted maximal effect.

The assay deals with Nuclear receptor ROR-gamma (Mus musculus) (UniProt P51450). The assay is described as follows: qHTS for inhibitors of ROR gamma transcriptional activity. Further: nearly all actives have a fitted effect of over 60% in size. To be noted: Drosophila S2 Gal4-RORgamma UAS-luciferase reporter, 20 h; series mostly up to 53.6 µM. Put shortly: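 A Gal4/UAS one-hybrid system in insect cells: metallothionein-promoter Gal4–ROR gamma fusion plus Photinus luciferase reporter. Copper sulfate 700 uM final, 20 hr ambient incubation, luminescent detection after 10 min with reagent.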
Sequence of Nuclear receptor ROR-gamma (Mus musculus) (P51450 whole entry, looked up, the tested form may be a part): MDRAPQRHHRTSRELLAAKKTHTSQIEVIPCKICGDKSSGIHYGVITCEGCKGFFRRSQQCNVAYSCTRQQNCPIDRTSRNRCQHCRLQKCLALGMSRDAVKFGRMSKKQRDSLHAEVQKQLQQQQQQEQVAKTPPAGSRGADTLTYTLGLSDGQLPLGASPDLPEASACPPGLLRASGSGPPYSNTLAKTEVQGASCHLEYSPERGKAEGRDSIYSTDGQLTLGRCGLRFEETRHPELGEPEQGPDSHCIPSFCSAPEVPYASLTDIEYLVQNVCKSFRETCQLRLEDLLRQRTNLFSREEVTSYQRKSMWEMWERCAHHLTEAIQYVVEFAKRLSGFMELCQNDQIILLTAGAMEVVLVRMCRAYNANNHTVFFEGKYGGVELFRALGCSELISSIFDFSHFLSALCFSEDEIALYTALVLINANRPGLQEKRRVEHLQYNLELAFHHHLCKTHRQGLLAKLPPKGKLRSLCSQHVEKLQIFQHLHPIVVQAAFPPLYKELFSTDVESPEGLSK
For orientation: Quantitative high-throughput screening tests each substance at several concentrations.
In the case of `Cn1c(CCNS(=O)(=O)c2ccc(F)cc2)nnc1SCc1cccnc1`, the Potency result is “inactive”.

As to `Cc1ccccc1OCC(=O)N(Cc1cccc(F)c1)C1CCS(=O)(=O)C1` (stereo not given), the Potency result was “inactive”.

Take `COc1ccc(-c2n[nH]c(C)c2-c2ccc(OC)c(OC)c2)c(O)c1`: the Potency is 10 µM (active).

As to `CCC(=O)NCCc1nc2ccccc2n1CC`, the Potency entry is “inactive”.

For `Cc1nnc(SCC(=O)N2CCN(c3ccccc3)CC2)n1-c1ccccc1`, the Potency result was “inactive”.

Consider `Cc1cc(C)c2[nH]c(=O)c(CN(Cc3ccccc3)C(=S)NCCCN(C)C)cc2c1`, for which the Potency entry is “inactive”.

Take `CCCCCC(=O)Nc1ccc(C(=O)N/N=C/c2ccc([N+](=O)[O-])cc2)cc1`: the Potency entry was “inactive”.

Take `COc1ccc(CNC(=O)CSc2n[nH]c(N)n2)cc1OC`: the Potency entry was “inactive”.

As to `CN(C(=O)c1cccc(OC2CCN(S(=O)(=O)N(C)C)CC2)c1)C1CCOC1` (stereo not given), the Potency result is “inactive”.

For the compound `CCCCc1ccc(NC(=O)NCc2cccnc2)cc1`, the Potency entry is “inactive”.

On to `COc1ccccc1OCCn1c(SCC(N)=O)nc2ccccc21`, for which the Potency entry was “inactive”.

For the compound `CCOC(=O)c1cc(S(=O)(=O)NCCc2ccc(OC)c(OC)c2)cn1C`, the Potency result was “inactive”.

Regarding `O=C(NC1CCN(Cc2ccccc2)CC1)c1ccccc1F`, the Potency entry is “inactive”.

For the compound `CC(C)C(=O)Nc1cccc(NC(=O)c2ccc([N+](=O)[O-])cc2Cl)c1`, the Potency entry was “inactive”.

Turning to `Fc1ccc(-c2ccc(NCCN3CCOCC3)nn2)cc1`, the Potency entry was “inactive”.

`COc1cc([N+](=O)[O-])cc([N+](=O)[O-])c1NC(=O)N1CCOCC1`: the Potency entry is “inactive”.

As for `COc1ccc(C(=O)NNC(=O)c2cc(C)[nH]n2)cc1`, the Potency result is “inactive”.

In the case of `COc1ccc(N2CCN(Cc3nnc(-c4ccccc4)o3)CC2)cc1`, the Potency entry was “inactive”.

In the case of `CCn1c(=O)cc(O)c2ccccc21`, the Potency entry is “inactive”.

Regarding `CCn1nc(NC(=O)c2ccco2)c2cc3ccc(C)cc3nc21`, the Potency result is “inactive”.

Turning to `S=c1[nH]nc(-c2ccncc2)n1/N=C/c1ccccc1Cl`, the Potency entry is “inactive”.

In the case of `CCOC(=O)c1ccc(NC2Nc3cc(C)nn3S2)cc1` (stereo not given), the Potency entry is “inactive”.

For `O=C1CCNCCN1[C@H](CO)Cc1ccccc1`, the Potency result was “inactive”.

`CC(C)c1nc(SCC(=O)Nc2cccc(C(=O)O)c2)c2c3c(sc2n1)CCCC3`: the Potency entry was “inactive”.

As to `Oc1c(Cl)cc(Cl)c(Cl)c1Cc1c(O)c(Cl)cc(Cl)c1Cl`, the Potency was 5.62 µM (active).

Turning to `Cc1ccc(N2CCN(C(=O)c3cccs3)CC2)c(C)c1`, the Potency result was “inactive”.

Regarding `Cc1c(C(=O)N/N=C/c2ccccc2)[nH]c2c([N+](=O)[O-])cccc12`, the Potency entry is “inactive”.

As for `C/C(=N\NC(N)=S)c1cccnc1`, the Potency result was “inactive”.

For `Nc1[nH]c(=S)nc2nc(-c3ccccc3)c(-c3ccccc3)nc12`, the Potency was 3.98 µM (active).

`Cc1ccc(C)c(NC(=O)CCC(=O)NNC(=O)c2cccs2)c1`: the Potency entry was “inactive”.

Regarding `FC(F)(F)c1ccc(-n2cn[nH]c2=S)cc1`, the Potency is 10 µM (active).

For the compound `CCc1c(C)nc(SCC(=O)NC2CCCC2)[nH]c1=O`, the Potency entry was “inactive”.

For the compound `CCOC(=O)c1c(-c2ccccc2)oc2ccc(OCC(N)=O)cc12`, the Potency entry was “inactive”.

Consider `COC(=O)c1ccccc1NC(=O)c1ccccc1NS(C)(=O)=O`, for which the Potency entry is “inactive”.

Regarding `COc1ccc(C2=NS(=O)(=O)N(C)C(C(=O)N(C)Cc3ccccc3)=C2)cc1`, the Potency entry is “inactive”.

In the case of `O=S(=O)(NC1CCCC1)c1ccc(-n2cnnn2)cc1`, the Potency result is “inactive”.

Regarding `COc1ccc(CN2C(=O)C(C)S/C2=N/N=C/c2ccco2)cc1` (stereo not given), the Potency entry was “inactive”.

`Cc1ccc(C)c(N2CCN(C(=O)Cn3ncn4cccc4c3=O)CC2)c1`: the Potency entry was “inactive”.

As to `Fc1ccccc1/C=C1\CCCC2=C1Nc1ncnn1C2c1ccccc1F` (stereo not given), the Potency was 2.82 µM (active).

For the compound `COc1ccc(CCn2c(-c3ccco3)nc3nc4ccccc4nc32)cc1OC`, the activity change, negative = inhibition is -7.43% [at 10 µM].

For `CC(C)C(=O)Nc1cccc(NC(=S)NC(=O)C(c2ccccc2)c2ccccc2)c1`, the Potency is 7.08 µM (active).

As to `COc1ccccc1N(CC(=O)N/N=C(\C)c1ccccc1O)S(=O)(=O)c1ccc(C)cc1`, the Potency was 0.562 µM (active).

As for `CCOC(=O)c1c(NC(=O)c2ccc(N3CCOCC3)c([N+](=O)[O-])c2)sc(C)c1C`, the Potency result was “inactive”.

Consider `Cc1ccc(-c2ccnc3[nH]n(-c4ccccc4)c(=O)c23)cc1`, for which the Potency result was “inactive”.

As to `COc1cc(C(=O)OCC(=O)NC(C)CCc2ccccc2)cc(OC)c1OC` (stereo not given), the Potency entry was “inactive”.

Turning to `Cc1ccc(NC(=S)N2CCN(c3ncccn3)CC2)cc1C`, the Potency was 12.6 µM (active).

As for `CCc1[nH]nc(C(=O)N2CCCC(CO)(Cc3ccc(F)cc3F)C2)c1C` (stereo not given), the Potency entry is “inactive”.

Consider `C#CCOc1ccc(/C=C2/C(=O)ON=C2C)cc1OCC`, for which the Potency entry was “inactive”.

On to `O=C(CNC(=O)C1COc2ccccc2O1)N/N=C/c1cc(Br)c(O)c(Br)c1` (stereo not given), for which the Potency entry was “inactive”.

For `COc1ccc(/C=N/NC(=O)c2ccncc2)cc1CN1CCCc2ccccc21`, the Potency was 11.2 µM (active).

As to `O=C(NCc1cccc(Cl)c1)C1CCN(c2nnc(N3CCCC3=O)s2)CC1`, the Potency entry was “inactive”.

`CN(C)c1ccc(/C=C2\NC(=S)N(Cc3ccccc3)C2=O)cc1`: the Potency is 5.01 µM (active).

For the compound `CCCCc1nc(SCC(=O)Nc2nnc(C(C)C)s2)n[nH]1`, the Potency entry was “inactive”.

For the compound `O=C(N/N=C/C=C/c1ccco1)c1cccs1`, the Potency is 5.01 µM (active).

Consider `COc1ccc(CCNS(=O)(=O)c2cn(C)nc2C)cc1`, for which the Potency result is “inactive”.

Take `O=c1c2ccccc2ncn1CCCCOc1ccccc1F`: the activity change, negative = inhibition is 12.9% [at 1.91 µM].

Regarding `CCC1=NN(C(=O)Cc2ccc([N+](=O)[O-])cc2)C(O)(c2ccc(Br)cc2)C1` (stereo not given), the Potency is 11.2 µM (active).

Take `CC(=O)c1ccc(OCC(O)CN2CCN(S(=O)(=O)c3cccc(Br)c3)CC2)cc1` (stereo not given): the Potency result was “inactive”.

On to `O=S(=O)(Nc1ccccc1Br)c1cccs1`, for which the Potency entry is “inactive”.

As to `CCOC(=O)c1ccccc1NC(=O)COC(=O)CCC(=O)N1CCOCC1`, the Potency result is “inactive”.

On to `COc1ccccc1OCc1nnc(SCC(N)=O)n1-c1ccccc1`, for which the Potency result was “inactive”.

Consider `O=S(=O)(NCc1cccnc1)c1ccc(Br)s1`, for which the Potency result is “inactive”.

Turning to `Cc1ccc(N(Cc2ccccc2O)C(=O)c2ccccc2F)cc1`, the Potency result was “inactive”.

Take `O=C(Nc1ccccc1)Nc1nc2ccccc2s1`: the Potency result was “inactive”.

For `O=C(NCCc1cccc(F)c1)C1CCCN(c2nc3ccccc3s2)C1` (stereo not given), the Potency entry was “inactive”.

As to `CCCc1cc(=O)[nH]c(SCC(=O)OCc2ccccc2)n1`, the Potency result was “inactive”.

In the case of `C/C(CC(=O)Nc1ccc(N(C)C)cc1)=N\NC(=O)c1ccccc1F`, the Potency entry was “inactive”.

With `CCSCc1nc(N)nc(NCCc2ccccc2)n1`, the Potency result was “inactive”.

On to `S=C1NC(c2ccccc2)=NCN1c1ccc(Br)cc1`, for which the Potency was 8.91 µM (active).

As to `COc1cc(/C=C/C2=CC(C)(C)NC(=S)N2)cc(OC)c1OC`, the Potency is 3.55 µM (active).
